# Assay results taken from article PMC7862700, “An all-to-all approach to the identification of sequence-specific readers for epigenetic DNA modifications on cytosine”.
# What was measured:
# Assay in all cases: DAPPL (digital affinity profiling via proximity ligation, sequencing); 10 mM Tris-HCl pH 7.5, 50 mM NaCl, 1 mM DTT, 4% glycerol, room temperature, 30 min; GST-TFs on glutathione beads, 16-mer random dsDNA library, 0.1% formaldehyde crosslink after washing; high values mean tight binding
# FLI1 = molecular target: T1, FLI1 (Homo sapiens, UniProt Q01543 1-452); settings: protein: recombinant; tags: N-terminal GST; dsDNA, one strand shown
# T1 sequence: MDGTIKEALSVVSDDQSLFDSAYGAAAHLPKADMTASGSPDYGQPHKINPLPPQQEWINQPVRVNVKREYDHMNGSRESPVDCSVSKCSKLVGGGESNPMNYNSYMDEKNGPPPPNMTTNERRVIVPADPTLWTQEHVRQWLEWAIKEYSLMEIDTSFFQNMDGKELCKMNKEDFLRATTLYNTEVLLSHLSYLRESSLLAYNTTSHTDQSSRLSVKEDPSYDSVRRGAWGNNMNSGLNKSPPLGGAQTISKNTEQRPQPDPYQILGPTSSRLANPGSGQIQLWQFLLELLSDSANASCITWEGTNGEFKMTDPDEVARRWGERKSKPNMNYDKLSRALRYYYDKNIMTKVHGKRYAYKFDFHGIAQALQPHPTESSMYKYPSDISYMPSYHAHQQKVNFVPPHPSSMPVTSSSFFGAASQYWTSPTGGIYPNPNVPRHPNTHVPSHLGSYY
# Method in brief: (§1)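 GST fusions of human transcription factors were expressed in yeast and captured with glutathione beads. Once given DNA barcodes and pooled alongside a tag-only sample, they were incubated for 30 min at room temperature with 200 nmole of a random double-stranded 16-mer DNA library in Tris/NaCl/DTT/glycerol buffer, then washed, crosslinked (0.1% formaldehyde), proximity-ligated, PCR-amplified and sequenced on an Illumina NextSeq500. The binding signal of each hexamer is its read frequency for a factor divided by its frequency for the tag-only sample.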
# ELK1 = molecular target: T2, ELK1 (Homo sapiens, UniProt P19419 1-428); settings: protein: recombinant; tags: N-terminal GST; dsDNA, one strand shown
# T2 sequence: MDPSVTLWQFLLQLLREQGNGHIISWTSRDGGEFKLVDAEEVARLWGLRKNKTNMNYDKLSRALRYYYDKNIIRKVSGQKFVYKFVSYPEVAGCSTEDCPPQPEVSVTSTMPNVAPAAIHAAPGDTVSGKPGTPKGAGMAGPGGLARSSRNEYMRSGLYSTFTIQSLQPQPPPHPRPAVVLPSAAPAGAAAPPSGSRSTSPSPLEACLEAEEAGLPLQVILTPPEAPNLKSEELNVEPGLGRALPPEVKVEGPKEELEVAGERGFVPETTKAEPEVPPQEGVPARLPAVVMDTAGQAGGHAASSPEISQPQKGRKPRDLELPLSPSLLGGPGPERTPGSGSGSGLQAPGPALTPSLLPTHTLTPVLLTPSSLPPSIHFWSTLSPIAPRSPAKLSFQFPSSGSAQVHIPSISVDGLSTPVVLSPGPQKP
# Method in brief: as §1
# GABPA = molecular target: T3, GABPA (Homo sapiens, UniProt Q06546 1-454); settings: protein: recombinant; tags: N-terminal GST; dsDNA, one strand shown
# T3 sequence: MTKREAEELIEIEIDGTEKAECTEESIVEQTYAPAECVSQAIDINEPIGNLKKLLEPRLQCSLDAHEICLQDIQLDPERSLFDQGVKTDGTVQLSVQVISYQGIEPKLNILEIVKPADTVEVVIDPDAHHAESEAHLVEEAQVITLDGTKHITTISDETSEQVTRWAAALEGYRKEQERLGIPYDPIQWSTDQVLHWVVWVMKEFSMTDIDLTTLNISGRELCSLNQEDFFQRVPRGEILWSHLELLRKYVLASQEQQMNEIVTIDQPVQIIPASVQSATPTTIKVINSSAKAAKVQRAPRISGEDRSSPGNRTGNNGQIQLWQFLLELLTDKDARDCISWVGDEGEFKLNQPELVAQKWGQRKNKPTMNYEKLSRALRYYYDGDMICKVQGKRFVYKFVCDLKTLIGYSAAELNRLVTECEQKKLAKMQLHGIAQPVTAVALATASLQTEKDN
# Method in brief: as §1
# ERG = molecular target: T4, ERG (Homo sapiens, UniProt P11308 1-479); settings: protein: recombinant; tags: N-terminal GST; dsDNA, one strand shown
# T4 sequence: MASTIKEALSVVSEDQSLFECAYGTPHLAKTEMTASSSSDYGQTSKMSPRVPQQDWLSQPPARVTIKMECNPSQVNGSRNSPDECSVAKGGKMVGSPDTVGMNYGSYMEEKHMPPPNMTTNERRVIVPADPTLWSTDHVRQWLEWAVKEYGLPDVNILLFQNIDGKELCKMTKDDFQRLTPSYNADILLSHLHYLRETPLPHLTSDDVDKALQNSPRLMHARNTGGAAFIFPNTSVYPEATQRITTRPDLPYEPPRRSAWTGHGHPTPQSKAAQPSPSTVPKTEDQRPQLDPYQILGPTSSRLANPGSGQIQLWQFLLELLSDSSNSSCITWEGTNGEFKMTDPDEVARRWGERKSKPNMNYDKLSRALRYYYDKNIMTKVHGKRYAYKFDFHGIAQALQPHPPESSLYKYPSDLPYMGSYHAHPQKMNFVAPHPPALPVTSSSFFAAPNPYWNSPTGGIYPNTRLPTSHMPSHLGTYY
# Method in brief: as §1
# ELF1 = ELF1 (Homo sapiens, UniProt P32519 1-619); settings: protein: recombinant; tags: N-terminal GST; dsDNA, one strand shown
# Method in brief: as §1
# EHF = molecular target: T5, EHF (Homo sapiens, UniProt Q9NZC4 1-300); settings: protein: recombinant; tags: N-terminal GST; dsDNA, one strand shown
# T5 sequence: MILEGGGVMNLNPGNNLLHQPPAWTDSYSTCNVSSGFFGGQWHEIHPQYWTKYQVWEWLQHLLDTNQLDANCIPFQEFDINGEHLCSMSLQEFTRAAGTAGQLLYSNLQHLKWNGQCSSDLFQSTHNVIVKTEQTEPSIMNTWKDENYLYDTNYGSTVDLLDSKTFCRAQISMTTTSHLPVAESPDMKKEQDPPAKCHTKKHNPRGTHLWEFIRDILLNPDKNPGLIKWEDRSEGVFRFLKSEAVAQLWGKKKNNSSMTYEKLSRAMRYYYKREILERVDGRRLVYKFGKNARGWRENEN
# Method in brief: as §1
# SPI1 = SPI1 (Homo sapiens, UniProt P17947 1-270); settings: protein: recombinant; tags: N-terminal GST; dsDNA, one strand shown
# Method in brief: as §1
# SPIB = SPIB (Homo sapiens, UniProt Q01892 1-262); settings: protein: recombinant; tags: N-terminal GST; dsDNA, one strand shown
# Method in brief: as §1
# ELK3 = molecular target: T6, ELK3 (Homo sapiens, UniProt P41970 1-407); settings: protein: recombinant; tags: N-terminal GST; dsDNA, one strand shown
# T6 sequence: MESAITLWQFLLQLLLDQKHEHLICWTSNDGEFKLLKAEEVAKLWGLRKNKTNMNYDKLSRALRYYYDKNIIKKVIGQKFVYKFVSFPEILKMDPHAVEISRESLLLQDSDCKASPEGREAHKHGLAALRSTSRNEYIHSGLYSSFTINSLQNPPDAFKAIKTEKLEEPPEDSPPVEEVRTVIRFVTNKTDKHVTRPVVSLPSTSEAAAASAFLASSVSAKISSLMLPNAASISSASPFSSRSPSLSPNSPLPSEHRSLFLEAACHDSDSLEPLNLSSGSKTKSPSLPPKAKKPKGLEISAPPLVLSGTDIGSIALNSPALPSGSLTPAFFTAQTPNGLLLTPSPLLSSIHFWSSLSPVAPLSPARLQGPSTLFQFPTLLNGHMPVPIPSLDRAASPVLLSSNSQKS
# Method in brief: as §1
# FEV = molecular target: T7, FEV (Homo sapiens, UniProt Q99581 1-238); settings: protein: recombinant; tags: N-terminal GST; dsDNA, one strand shown
# T7 sequence: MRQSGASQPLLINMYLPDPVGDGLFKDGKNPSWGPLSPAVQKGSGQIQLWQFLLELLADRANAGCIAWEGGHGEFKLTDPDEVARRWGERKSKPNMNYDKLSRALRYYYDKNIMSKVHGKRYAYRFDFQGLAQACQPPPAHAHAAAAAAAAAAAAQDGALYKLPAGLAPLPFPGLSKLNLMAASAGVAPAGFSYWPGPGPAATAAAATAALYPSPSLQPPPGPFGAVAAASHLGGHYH
# Method in brief: as §1
# ETV5 = ETV5 (Homo sapiens, UniProt P41161 1-510); settings: protein: recombinant; tags: N-terminal GST; dsDNA, one strand shown
# Method in brief: as §1
# HSF1 = HSF1 (Homo sapiens, UniProt Q00613 1-529); settings: protein: recombinant; tags: N-terminal GST; chain copies: 3; dsDNA, one strand shown
# Method in brief: as §1
# SPIC = molecular target: T8, SPIC (Homo sapiens, UniProt Q8N5J4 1-248); settings: protein: recombinant; tags: N-terminal GST; dsDNA, one strand shown
# T8 sequence: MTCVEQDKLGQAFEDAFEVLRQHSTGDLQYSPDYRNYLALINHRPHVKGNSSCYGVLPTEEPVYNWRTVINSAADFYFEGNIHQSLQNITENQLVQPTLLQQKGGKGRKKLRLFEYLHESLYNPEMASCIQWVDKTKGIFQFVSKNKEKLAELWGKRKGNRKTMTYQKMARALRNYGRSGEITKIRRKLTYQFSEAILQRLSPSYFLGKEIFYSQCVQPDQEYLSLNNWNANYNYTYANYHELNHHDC
# Method in brief: as §1
# ELF4 = ELF4 (Homo sapiens, UniProt Q99607 1-663); settings: protein: recombinant; tags: N-terminal GST; dsDNA, one strand shown
# Method in brief: as §1
# ELK4 = molecular target: T9, ELK4 (Homo sapiens, UniProt P28324-2 1-405); settings: protein: recombinant; tags: N-terminal GST; dsDNA, one strand shown
# T9 sequence: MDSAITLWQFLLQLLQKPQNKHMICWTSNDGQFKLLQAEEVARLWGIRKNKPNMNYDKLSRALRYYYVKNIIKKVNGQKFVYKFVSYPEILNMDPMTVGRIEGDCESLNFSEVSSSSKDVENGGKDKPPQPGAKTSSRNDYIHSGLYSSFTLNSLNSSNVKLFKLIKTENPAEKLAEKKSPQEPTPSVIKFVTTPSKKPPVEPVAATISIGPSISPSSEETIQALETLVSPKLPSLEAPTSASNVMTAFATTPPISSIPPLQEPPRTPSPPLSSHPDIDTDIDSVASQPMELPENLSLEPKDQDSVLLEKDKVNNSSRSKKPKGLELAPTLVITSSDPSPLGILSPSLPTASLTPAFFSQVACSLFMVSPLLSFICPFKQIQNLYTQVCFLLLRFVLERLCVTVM
# Method in brief: as §1
# ETV2 = molecular target: T10, ETV2 (Homo sapiens, UniProt O00321 1-342); settings: protein: recombinant; tags: N-terminal GST; dsDNA, one strand shown
# T10 sequence: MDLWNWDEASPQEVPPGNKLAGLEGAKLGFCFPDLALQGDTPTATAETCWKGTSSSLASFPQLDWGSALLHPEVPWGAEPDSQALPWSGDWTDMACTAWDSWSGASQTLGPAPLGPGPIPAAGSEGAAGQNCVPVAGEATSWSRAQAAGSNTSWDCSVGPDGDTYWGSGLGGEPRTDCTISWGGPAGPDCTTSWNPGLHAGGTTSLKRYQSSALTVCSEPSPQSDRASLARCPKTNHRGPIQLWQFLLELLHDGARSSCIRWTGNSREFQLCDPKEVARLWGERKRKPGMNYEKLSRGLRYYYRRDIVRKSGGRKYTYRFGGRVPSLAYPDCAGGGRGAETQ
# Method in brief: as §1
# ELF3 = molecular target: T11, ELF3 (Homo sapiens, UniProt P78545 1-371); settings: protein: recombinant; tags: N-terminal GST; dsDNA, one strand shown
# T11 sequence: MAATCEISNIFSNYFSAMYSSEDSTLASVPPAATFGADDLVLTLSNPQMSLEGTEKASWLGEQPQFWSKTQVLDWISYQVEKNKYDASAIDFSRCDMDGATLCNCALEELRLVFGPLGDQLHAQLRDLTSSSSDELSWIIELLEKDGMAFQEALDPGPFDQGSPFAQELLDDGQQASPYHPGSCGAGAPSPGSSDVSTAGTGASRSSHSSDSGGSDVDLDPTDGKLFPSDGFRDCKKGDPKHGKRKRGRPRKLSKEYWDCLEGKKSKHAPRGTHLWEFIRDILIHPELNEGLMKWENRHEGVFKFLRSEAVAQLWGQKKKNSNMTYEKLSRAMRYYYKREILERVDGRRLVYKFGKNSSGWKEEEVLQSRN
# Method in brief: as §1
# CRX = CRX (Homo sapiens, UniProt O43186 1-299); settings: protein: recombinant; tags: N-terminal GST; dsDNA, one strand shown
# Method in brief: as §1
# ETV1 = ETV1 (Homo sapiens, UniProt P50549 1-477); settings: protein: recombinant; tags: N-terminal GST; dsDNA, one strand shown
# Method in brief: as §1
# SPIB, sequence (Q01892 whole entry): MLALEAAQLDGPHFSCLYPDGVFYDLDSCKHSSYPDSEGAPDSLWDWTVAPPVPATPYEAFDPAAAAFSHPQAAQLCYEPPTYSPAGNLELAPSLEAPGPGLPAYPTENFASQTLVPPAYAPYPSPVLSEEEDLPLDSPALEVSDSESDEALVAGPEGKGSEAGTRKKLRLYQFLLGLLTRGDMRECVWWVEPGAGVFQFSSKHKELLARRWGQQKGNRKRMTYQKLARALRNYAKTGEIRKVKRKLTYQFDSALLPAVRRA
# CRX, sequence (O43186 whole entry): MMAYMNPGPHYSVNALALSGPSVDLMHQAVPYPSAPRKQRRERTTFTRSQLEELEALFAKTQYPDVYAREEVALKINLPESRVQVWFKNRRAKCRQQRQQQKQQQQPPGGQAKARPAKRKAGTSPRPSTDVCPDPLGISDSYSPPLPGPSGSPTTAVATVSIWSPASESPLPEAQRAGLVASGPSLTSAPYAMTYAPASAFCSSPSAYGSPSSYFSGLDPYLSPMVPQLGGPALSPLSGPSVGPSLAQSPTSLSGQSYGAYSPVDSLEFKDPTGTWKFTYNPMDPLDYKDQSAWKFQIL
# ETV5, sequence (P41161 whole entry): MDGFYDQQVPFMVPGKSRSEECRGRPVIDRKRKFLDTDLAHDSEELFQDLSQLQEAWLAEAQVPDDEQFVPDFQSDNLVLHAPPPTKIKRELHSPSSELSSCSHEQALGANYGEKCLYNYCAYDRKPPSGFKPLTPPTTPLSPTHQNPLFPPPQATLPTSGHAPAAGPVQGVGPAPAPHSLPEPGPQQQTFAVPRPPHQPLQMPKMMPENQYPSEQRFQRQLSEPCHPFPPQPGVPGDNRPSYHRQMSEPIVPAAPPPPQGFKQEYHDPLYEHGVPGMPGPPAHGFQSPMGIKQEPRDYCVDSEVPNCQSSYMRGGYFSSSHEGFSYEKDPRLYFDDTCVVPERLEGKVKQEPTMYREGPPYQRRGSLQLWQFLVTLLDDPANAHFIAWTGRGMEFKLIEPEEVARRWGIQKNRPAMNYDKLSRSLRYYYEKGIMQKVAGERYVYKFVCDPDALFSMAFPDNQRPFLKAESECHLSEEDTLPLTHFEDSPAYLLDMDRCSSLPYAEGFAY
# ELF1, sequence (P32519 whole entry): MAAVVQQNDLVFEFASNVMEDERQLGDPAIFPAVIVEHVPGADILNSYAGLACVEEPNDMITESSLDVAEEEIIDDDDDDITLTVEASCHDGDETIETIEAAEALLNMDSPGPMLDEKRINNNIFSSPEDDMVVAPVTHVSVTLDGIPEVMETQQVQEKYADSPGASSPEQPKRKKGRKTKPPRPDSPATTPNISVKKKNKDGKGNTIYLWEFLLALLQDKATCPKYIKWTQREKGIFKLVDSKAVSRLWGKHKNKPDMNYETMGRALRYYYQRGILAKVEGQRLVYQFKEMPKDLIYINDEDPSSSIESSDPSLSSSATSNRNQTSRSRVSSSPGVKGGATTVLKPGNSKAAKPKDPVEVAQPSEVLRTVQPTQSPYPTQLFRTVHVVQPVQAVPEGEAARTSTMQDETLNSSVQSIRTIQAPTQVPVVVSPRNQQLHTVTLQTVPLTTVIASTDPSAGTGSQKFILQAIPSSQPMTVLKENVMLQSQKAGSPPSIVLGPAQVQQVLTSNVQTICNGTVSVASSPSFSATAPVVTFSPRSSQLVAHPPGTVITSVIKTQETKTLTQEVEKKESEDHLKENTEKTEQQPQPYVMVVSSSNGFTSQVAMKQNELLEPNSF
# ELF4, sequence (Q99607 whole entry): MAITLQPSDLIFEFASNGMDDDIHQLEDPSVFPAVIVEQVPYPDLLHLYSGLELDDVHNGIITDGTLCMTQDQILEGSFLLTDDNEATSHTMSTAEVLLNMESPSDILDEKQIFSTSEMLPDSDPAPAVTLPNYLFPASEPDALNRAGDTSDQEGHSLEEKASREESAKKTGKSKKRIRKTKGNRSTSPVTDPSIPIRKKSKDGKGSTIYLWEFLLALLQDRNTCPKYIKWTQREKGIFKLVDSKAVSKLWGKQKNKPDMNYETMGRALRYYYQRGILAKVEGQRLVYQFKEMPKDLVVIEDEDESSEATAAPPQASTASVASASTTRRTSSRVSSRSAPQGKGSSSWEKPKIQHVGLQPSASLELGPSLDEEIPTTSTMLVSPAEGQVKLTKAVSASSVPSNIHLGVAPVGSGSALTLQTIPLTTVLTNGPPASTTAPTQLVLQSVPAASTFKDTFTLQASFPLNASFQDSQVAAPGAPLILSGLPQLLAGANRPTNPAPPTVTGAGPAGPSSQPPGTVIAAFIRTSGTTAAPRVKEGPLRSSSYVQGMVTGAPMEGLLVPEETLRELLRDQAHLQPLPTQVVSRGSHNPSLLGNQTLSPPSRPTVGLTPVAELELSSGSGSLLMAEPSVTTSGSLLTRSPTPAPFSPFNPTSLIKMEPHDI
# HSF1, sequence (Q00613 whole entry): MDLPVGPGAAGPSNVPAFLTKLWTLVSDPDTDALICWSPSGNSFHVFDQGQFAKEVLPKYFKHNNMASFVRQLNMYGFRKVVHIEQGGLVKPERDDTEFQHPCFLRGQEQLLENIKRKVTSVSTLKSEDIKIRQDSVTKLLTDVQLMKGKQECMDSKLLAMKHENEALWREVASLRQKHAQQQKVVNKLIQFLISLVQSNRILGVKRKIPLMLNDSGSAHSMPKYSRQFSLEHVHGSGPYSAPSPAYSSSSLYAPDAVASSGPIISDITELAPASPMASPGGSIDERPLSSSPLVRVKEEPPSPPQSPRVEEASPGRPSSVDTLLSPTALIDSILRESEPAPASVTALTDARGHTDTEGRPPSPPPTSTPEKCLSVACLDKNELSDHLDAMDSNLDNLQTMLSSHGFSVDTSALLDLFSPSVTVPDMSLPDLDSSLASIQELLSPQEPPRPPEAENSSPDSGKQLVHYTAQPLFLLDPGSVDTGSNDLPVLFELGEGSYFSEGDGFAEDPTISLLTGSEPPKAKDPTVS
# ETV1, sequence (P50549 whole entry): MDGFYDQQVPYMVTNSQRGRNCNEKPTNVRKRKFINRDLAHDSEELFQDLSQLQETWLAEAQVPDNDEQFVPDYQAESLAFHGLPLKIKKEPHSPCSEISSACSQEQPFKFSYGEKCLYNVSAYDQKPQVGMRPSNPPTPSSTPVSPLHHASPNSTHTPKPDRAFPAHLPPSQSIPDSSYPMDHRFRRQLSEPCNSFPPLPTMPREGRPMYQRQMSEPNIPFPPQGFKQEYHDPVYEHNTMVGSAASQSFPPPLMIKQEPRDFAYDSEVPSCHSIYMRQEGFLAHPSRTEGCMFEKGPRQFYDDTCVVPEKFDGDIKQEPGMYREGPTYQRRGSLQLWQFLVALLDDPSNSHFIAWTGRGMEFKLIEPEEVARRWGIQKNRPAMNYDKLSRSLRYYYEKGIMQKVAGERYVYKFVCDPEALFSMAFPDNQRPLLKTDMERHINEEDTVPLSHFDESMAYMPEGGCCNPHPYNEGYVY
sequence,measurement,setting,value
TCCTGG,binding signal,FLI1,"1.66 fold enrichment (6-mer frequency, TF over GST control)"
same,binding signal,ELK1,"1.47 fold enrichment (6-mer frequency, TF over GST control)"
same,binding signal,GABPA,"1.69 fold enrichment (6-mer frequency, TF over GST control)"
same,binding signal,ERG,"1.85 fold enrichment (6-mer frequency, TF over GST control)"
same,binding signal,ELF1,"1.69 fold enrichment (6-mer frequency, TF over GST control)"
same,binding signal,EHF,"1.66 fold enrichment (6-mer frequency, TF over GST control)"
same,binding signal,SPI1,"1.63 fold enrichment (6-mer frequency, TF over GST control)"
same,binding signal,SPIB,"1.74 fold enrichment (6-mer frequency, TF over GST control)"
same,binding signal,ELK3,"1.55 fold enrichment (6-mer frequency, TF over GST control)"
same,binding signal,FEV,"1.46 fold enrichment (6-mer frequency, TF over GST control)"
same,binding signal,ETV5,"1.68 fold enrichment (6-mer frequency, TF over GST control)"
same,binding signal,HSF1,"1.29 fold enrichment (6-mer frequency, TF over GST control)"
same,binding signal,SPIC,"1.54 fold enrichment (6-mer frequency, TF over GST control)"
same,binding signal,ELF4,"1.53 fold enrichment (6-mer frequency, TF over GST control)"
same,binding signal,ELK4,"1.38 fold enrichment (6-mer frequency, TF over GST control)"
same,binding signal,ETV2,"2.03 fold enrichment (6-mer frequency, TF over GST control)"
same,binding signal,ELF3,"1.17 fold enrichment (6-mer frequency, TF over GST control)"
same,binding signal,CRX,"1.27 fold enrichment (6-mer frequency, TF over GST control)"
same,binding signal,ETV1,"1.68 fold enrichment (6-mer frequency, TF over GST control)"
